# Measured values taken from PubChem BioAssay (Tox21).
# Results filed as inconclusive are left out. Where a call stands in place of a potency, no number is given. Calls of active or inactive are those of the source. Calls come from the whole dose curve; as a rule, active = well fitted cell-killing curve with a large enough effect in the repeat runs; inconclusive = weak or mixed curves, or effect the other way; inactive = flat fitted curve, though single readings scatter.
# Test: Nuclear factor erythroid 2-related factor 2/antioxidant responsive element (Nrf2/ARE) small molecule agonists: qHTS cell viability counter screen in human keratinocytes (AID 1919968); note: nearly all actives have a fitted effect of over 55% in size
# Conditions: KeratinoSens HaCaT ARE cells viability, CellTiter-Fluor, 24 h; series mostly up to 92.4 µM
# Excerpt: U.S. Tox21 Program National Center for Advancing Translational Sciences [NCATS] Division of Preclinical Innovation [DPI] U.S. Environmental Protection Agency [EPA] National Institutes of Environmental Health Sciences [NIEHS] National Toxicology Program [NTP] U.S. Food and Drug Administration [FDA] Tox21 Assay Overview: Oxidative stress has been implicated in the pathogenesis of a variety of diseases ranging from cancer to neurodegeneration. The antioxidant response element (ARE) signaling pathway plays an important role in the amelioration of oxidative stress. The KeratinoSens (Givaudan, Switzerland) is an in vitro test method which quantifies luciferase induction as a measure of activation of Keap1-Nrf2-antioxidationt/electrophile response element (ARE) dependant pathway in HaCaT human keratinocytes stably transfected with a selectable plasmid. The KeratinoSens assay is a cell-based assay with a reporter cell line to detect potential skin sensitizers by their ability to induce the Nrf2/ARE-response. The activation of the report gene under culture conditions can be detected by ONE-Glo Luciferase Assay System (Promega, Madison, WI). This cell line has been used to screen the Tox21 10K compound library to identify agonists that induce oxidative stress. The cytotoxicity of the Tox21 compound library against the KS-ARE cell line was tested in parallel by measuring the cell viability using CellTiter- Fluor assay system (Promega, Madison, WI) in the same wells.
# Tox21 Assay Protocol Summary: HaCaT derived cell line KeratinoSens were dispensed at 1,500 cells/5uL/well in 1536-well white wall/solid bottom plates using a Multidrop Combi (ThermoFisher Scientific, Waltham, MA) dispenser. After the assay plates were incubated at 37 C/5% CO2 for 5 h, 23 nL of compounds dissolved in DMSO, positive controls or DMSO only was transferred to the assay plate by a pintool workstation (Kalypsys, San Diego, CA). The plates were incubated at 37 C/5% CO2 for 23 h, followed by addition of 1uL/well of CellTiter-Fluor reagent into the assay plates using a Flying Reagent Dispenser (Aurora Discovery, San Diego, CA) for cell viability readout that measures cytotoxicity. After 1 h incubation at 37 C/5% CO2 the fluorescence intensity was measured using a ViewLux (PerkinElmer, Shelton, CT) plate reader.
row,SMILES,Potency
1,CC(=O)OCC(=O)Nc1cc(C#N)cc(NC(=O)COC(C)=O)c1Cl,inactive
2,CCC(N)(CO)CO,inactive
3,COc1ccc(N)c(OC)c1,inactive
4,C(=C\c1ccccc1)/c1ccccc1,inactive
5,CC1C(C)(C)C2=C(C(=O)CCC2)C1(C)C (stereo not given),inactive
6,CCCC(C)CCC(C)=O (stereo not given),inactive
7,Nc1ccccc1N,inactive
8,CCC(C(=O)OCCOCCN(CC)CC)c1ccccc1 (stereo not given),inactive
9,CCCCCCCN,inactive
10,CCCCCCCCS,inactive
11,Fc1ccccc1-c1ccccc1,inactive
12,C=CC(C)(CCC=C(C)C)OC(=O)CC (stereo not given),inactive
13,CC1=CCC(C(C)C)=CC1,inactive
14,C=CCOc1cc(Cl)ccc1C(=O)NCCN(CC)CC,inactive
15,C1CCCCC1,inactive
16,O=C(O)c1cc2ccccc2nc1C(=O)O,inactive
17,CC(C)CCOC(=O)c1ccccc1,inactive
18,O=C1Nc2ccccc2C1=O,inactive
19,Cc1ncc(CSSCc2cnc(C)c(O)c2CO)c(CO)c1O,inactive
20,OC/C=C/CO,inactive

row,SMILES,Potency
1,CCOc1ncc(F)c(=O)[nH]1,inactive
2,CNC1(C)C2CCC(C2)C1(C)C (stereo not given),inactive
3,O=C(OCCOCCO)c1ccccc1Nc1cccc(C(F)(F)F)c1,inactive
4,OC1CCCC1,inactive
5,CNC(=O)[C@H]1O[C@@H](n2cnc3c(NCc4cc(Cl)ccc4OCc4cc(C)no4)ncnc32)[C@H](O)[C@@H]1N,inactive
6,O=c1[nH]c2ccccc2c(=O)n1CCCl,inactive
7,O=C(O)[C@@H](O)[C@H](O)[C@H](O)[C@@H](O)C(=O)O,inactive
8,CCC/C=C/CO,inactive
9,O[C@@H]([C@H](O)[C@H](O)CBr)[C@H](O)CBr,inactive
10,CCOc1ccccc1OCC,inactive
11,COC(=O)c1cc(Cl)ccc1NS(=O)(=O)C(F)(F)F,inactive
12,O=C(O)CCCCCCCCCCC(=O)O,inactive
13,O=C(c1ccc2c(c1)C(=O)OC2=O)c1ccc2c(c1)C(=O)OC2=O,inactive
14,CO[Si](C)(C)OC,inactive
15,CC(C)(C)OC(=O)c1cccc(N)c1,inactive
16,COCCOCCOCCOCCOCCO,inactive
17,COc1ccc(-c2coc3cc(O)cc(O)c3c2=O)cc1,inactive
18,Cc1ccccc1C,inactive
19,CC(=O)O[C@H]1C[C@@H]2CC[C@@]1(C)C2(C)C,inactive
20,CCCOCCOCCOCCO,inactive
